# Measured values: PubChem BioAssay (EPA / NIEHS)
# Several values for one entry are separate records, joined by “and”; a condition that tells them apart may be missing. Identical values can stand only once. Activity calls are given as the source filed them. Rule for the calls: active = hit-call score of the fitted dose curve at least 0.9, where 1 is the maximum; inactive = score below 0.9.
# Test: CCTE_Shafer_MEA_acute_spike_number: CCTE's Neural Acute Assay for Total Number of Spikes, Shafer Lab (AID 2284008);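 for AC50: curve fitted for decrease in spike count so AC50 reflects inhibitors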
# Protocol: CCTE_Shafer_MEA_acute assay is conducted using Axion Biosystems 48 well microelectrode array (MEA) plates and Maestro recording system. Each well of the MEA plate contains a grid of 16 microelectrodes embedded in the culture surface. Electrically active cells, such as neurons, can be cultured over the electrodes, and electrical activity in these cells can be recorded extracellularly. The spontaneous firing of neurons is captured from each electrode on a microsecond timescale providing both temporally and spatially precise data. […] The CCTE_Shafer_MEA_acute assay uses primary cultures of rat cortical neurons. As these cultures mature over time, neural networks develop functional activity and form cohesive networks in which electrical activity can be highly coordinated. Baseline 40-minute recordings are made on days post-plating 13 or 15, followed by a secondary 40-minute recording after chemical exposure.CCTE_Shafer_MEA_acute_spike_number is a component of the CCTE_Shafer_MEA_acute assay. It measures the total number of spikes (action potential firings) in a 40-minute recording in a microelectrode array (MEA) using Axion Biosystems Maestro 768 channel amplifier with the AxIS adaptive spike detector. The recordings before and after chemical treatment are used to calculate a percent change in the spike number in each well. Data from the assay component CCTE_Shafer_MEA_acute_spike_number was analyzed into 1 assay endpoint. This assay endpoint, CCTE_Shafer_MEA_acute_spike_number, was analyzed in the negative analysis fitting direction relative to DMSO as the negative control and baseline of activity. Using a type of functional reporter, gain or loss-of-signal activity can be used to understand electrical activity.
# Spontaneous activity in the cortical cultures was recorded using an Axion Biosystems Maestro 768 channel amplifier and Axion Integrated Studios (AxIS) v1.8 (or later) software. The amplifier recorded from all channels simultaneously (gain = 1200 x; sampling rate = 12.5 kHz/channel): raw signals were filtered with a Butterworth band-pass filter (300-5000 Hz), which filters out slower local field potentials leaving only fast potentials, i.e., "spikes", arising from extracellular currents associated with action potentials (Pine 2006; Wheeler and Nam 2011). On-line spike detection of filtered signals was conducted with the AxIS adaptive spike detector, using a threshold of 8x the root mean squared (rms) noise on each channel. Any electrodes with rms noise levels greater than 5 uV were grounded (e.g., no data were recorded). Once grounded, an electrode was grounded for the duration of the experiment. All recordings were conducted at 37 C. Wells were deemed usable if on the day of the exposure >/= 10 electrodes were active (defined as >/= 5 spikes/min). On DIV 13 or 15, a minimum of three wells from one cortical culture preparation were treated with each compound (0.03-40 uM). Prior to recording baseline activity, each mwMEA plate was placed in the Maestro at 37 C and allowed to sit for 20 min while firing rates stabilized. Baseline activity (40 min) was recorded before the addition of each compound. An additional 40 min of spontaneous activity was recorded in the presence of each compound. Changes in network parameters relative to baseline were assessed following compound treatment.
SMILES,outcome,AC50
N[C@@H](CCC(=O)O)C(=O)O,inactive,–
c1ccc(OCCOc2ccccc2)cc1,inactive,–
CCCO[Si](OCCC)(OCCC)OCCC,inactive,–
CC(C)(CO)CO,inactive,–
CC/C(=C(\c1ccccc1)c1ccc(OCCN(C)C)cc1)c1ccccc1,–,2.73 µM (active) and 4.6 µM (active)
CC(=O)c1ccc(C)cc1,–,3 nM (active)
CC(C)CCCC(C)(C)O,inactive,–
O=C(c1ccc(OCCN2CCCCC2)cc1)c1c(-c2ccc(O)cc2)sc2cc(O)ccc12,–,14300 nM (active)
CCCCOCCOCCO,inactive,–
CCn1cc(C(=O)O)c(=O)c2ccc(C)nc21,–,3 nM (active)
CCCCN(CCO)CCO,inactive,–
